Compounds with a hit are over-represented: about 19% of the library has one in this group of screens.
TDP1 cell noCPT = qHTS for Inhibitors of human tyrosyl-DNA phosphodiesterase 1 (TDP1): qHTS in cells in absence of CPT; DT40 Tdp1-/- hTDP1 cells, no CPT, ATP luminescence, 48 h; Potency, µM (top dose mostly 46.2 µM), inactives show top-dose activity change, negative = growth inhibition, most hits filed as inhibitors; 420,000 compounds, 15% hits; further: potency means the concentration at half of the fitted maximal effect; on the % scale 0 is the no-effect control and ±100 the full control effect; nearly all actives have a fitted effect of over 55% in size
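Growth of hTDP1-complemented DT40 Tdp1-knockout cells is measured by ATP luminescence after at least 48 hr compound exposure at 37 °C, with DMSO substituting for the 20 nM CPT used in the parallel screen.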
DT40 TDP1 CPT = growth inhibition of DT40 Tdp1-/-;hTDP1 cells with camptothecin (screen for TDP1 inhibitors). chicken DT40 Tdp1-/-;hTDP1 cells + 20 nM CPT, ATP luminescence, 48 h. Potency, µM (doses to about 46.2 µM), for inactives: at the highest dose activity change, negative = growth inhibition, actives largely listed as inhibitors. 420,000 compounds, 12% hits; further: potency means the concentration at half of the fitted maximal effect; on the % scale 0 is the no-effect control and ±100 the full control effect; nearly all actives have a fitted effect of over 55% in size
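Cell growth measured by CellTiter-Glo luminescence after a minimum 48 h, 37 C compound exposure with 20 nM CPT in Tdp1-knockout DT40 cells stably expressing hTDP1, seeded 400/well; qHTS titration format.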
HepG2 tox = HepG2 cytotoxicity, counter-screen for TGF-b inhibitors; Potency, µM (titrated, usually from 46.1 µM), inactives show at the highest dose activity change, negative = cytotoxicity, most hits filed as cytotoxic; AID 588856; 410,000 compounds, 0.76% hits; HepG2 CAGA-GFP viability, ATP luminescence, 18 h; further: potency means the concentration at half of the fitted maximal effect
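HepG2 CAGA-GFP cells (1000/well, DMEM with 1% FBS) received compound, then TGF-beta at 500 pg/mL final, and were incubated 18 hours at 37 degrees C. Viability was read by CellTiter-Glo luminescence. Media-only wells were set as complete cell-killing and DMSO as no toxicity.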
TGFb inhibitor = inhibitors of TGF-b signaling; Potency, µM (doses to about 46.1 µM), inactives show at the highest dose activity, negative = inhibition, most hits filed as inhibitors; HepG2 CAGA-GFP TGF-b/SMAD3 reporter, GFP fluorescence, 18 h; TGF-beta stimulated, 500 pg/mL final; 410,000 compounds, 1.2% hits; further: potency means the concentration at half of the fitted maximal effect; on the % scale 0 is the no-effect control and ±100 the full control effect; nearly all actives have a fitted effect of over 65% in size
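Inhibition of TGF-beta-driven CAGA-GFP reporter expression in HEPG2 cells is measured by cellular GFP fluorescence after 18 h stimulation with 500 pg/mL recombinant TGF-beta in 1% FBS medium at 37 degrees C.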
TDP1 inh = blocks human tyrosyl-DNA phosphodiesterase 1 | Q9NUW8 | recombinant TDP1, AlphaScreen DNA substrate cleavage | Potency, µM (titrated, usually from 130 µM), for the others: at the top dose activity change, negative = inhibition, hits mostly inhibitors | 350,000 compounds, 0.28% hits | AID 485290; further: potency means the concentration at half of the fitted maximal effect; on the % scale 0 is the no-effect control and ±100 the full control effect; nearly all actives have a fitted effect of over 40% in size
Target sequence (Q9NUW8 whole entry, looked up): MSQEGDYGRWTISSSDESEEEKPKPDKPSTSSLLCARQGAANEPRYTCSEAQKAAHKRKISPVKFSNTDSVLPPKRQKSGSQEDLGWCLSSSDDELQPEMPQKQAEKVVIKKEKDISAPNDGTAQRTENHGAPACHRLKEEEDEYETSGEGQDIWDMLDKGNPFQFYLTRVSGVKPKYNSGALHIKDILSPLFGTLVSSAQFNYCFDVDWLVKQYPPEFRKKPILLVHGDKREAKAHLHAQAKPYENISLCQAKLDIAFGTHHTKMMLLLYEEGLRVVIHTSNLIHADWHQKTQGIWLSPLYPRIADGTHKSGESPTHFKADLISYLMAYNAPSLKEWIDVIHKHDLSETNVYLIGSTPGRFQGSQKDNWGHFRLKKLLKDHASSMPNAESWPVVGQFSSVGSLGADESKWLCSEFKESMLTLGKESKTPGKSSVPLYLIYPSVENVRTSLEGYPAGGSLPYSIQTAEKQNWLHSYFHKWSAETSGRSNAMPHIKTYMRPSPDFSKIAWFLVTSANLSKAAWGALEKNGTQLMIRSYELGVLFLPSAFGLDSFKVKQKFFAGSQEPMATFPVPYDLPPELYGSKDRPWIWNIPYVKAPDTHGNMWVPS
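Tdp1 1 nM final; 15 min RT w/ cpd; substrate 15 nM, 5 min; beads 10 ug/ml, 10 min; AlphaScreen read. Neg ctrl: no enzyme.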
IL-1B inflam inh = inhibitors of inflammasome signaling (IL-1 beta secretion). 360,000 compounds, 4.7% hits. THP-1 LPS/ATP IL-1B secretion, AlphaLISA, 16 h; active compounds read low. activity change, % at 57.5 µM. AID 743279; in the data active means activity change below about -50%; inconclusive means mostly about -30% to -49%; further: on the % scale 0 is the no-effect control and ±100 the full control effect
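Secreted IL-1B measured by AlphaLISA bead assay after 16 h compound exposure of THP-1 cells; compounds (final up to 57.5 uM) added 1 h before LPS (250 ng/mL) and ATP (1.25 mM) stimulation; lower signal means less secretion.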
* = called active by the depositor; ? = inconclusive; nt = no result given; [ ] = another dose, or the depositor's remark. Unless noted, the call rests on the fitted dose curve; in most records, active means well fitted curve in the direction sought with a large enough effect; inconclusive means small, poorly fitted or top-dose-only effect, or another doubt; inactive means no such curve, though single readings can be large; an effect the other way counts as inactive or inconclusive.

SMILES | TDP1 cell noCPT | DT40 TDP1 CPT | HepG2 tox | TGFb inhibitor | TDP1 inh | IL-1B inflam inh
O=C(NC1CCCCCC1)C1CCN(C(=O)c2ccc(Br)cc2)CC1 | 14.6µM* | 20.6µM* | -23.7% | -9.6% | 0.9% | 8.4
COc1ccc2c(ccc[n+]2CC(=O)c2ccc(C)cc2)c1 | 14.6µM* | ? | -2.8% | -19.2% | nt | -7.5
CCOC(=O)C1CCCN(S(=O)(=O)c2ccc3[nH]c(=O)ccc3c2)C1 (centres undefined) | -51.6% | -26.4% | -46.9% | -7.2% | -2.2% | nt
CC(C)N=C1NN=C(c2ccc(Cl)c(Cl)c2)CS1 | ? | ? | -21.4% | ? | 5.0% | -73.8*
COC(=O)c1c(NC(=O)C2=COCCO2)sc(C)c1C | ? | -2.3% | -42.2% | 21.9% | nt | -60.3*
CCC(C)NC(=O)C1(O)c2ccccc2NC(=O)N1c1ccc(C)c(C)c1 (centres undefined) | ? | 4.8% | 9.2% | -1.9% | nt | 12.2
O=C(c1ccco1)N1CCN(C(=O)c2cc(-c3ccncc3)nc3ccc(Br)cc23)CC1 | 9.2µM* | 20.6µM* | -4.3% | 0.0% | nt | 0.0
O=S(=O)(Nc1ccc(-c2ccc3nncn3n2)cc1)c1cccs1 | -25.7% | 2.3% | 1.3% | 7.7% | 0.0% | 12.9
CCOC(=O)CNC(=O)c1cc2c(=O)[nH]c3ccc(C)cc3c2s1 | 10.3% | 34.8% | 1.3% | 20.1% | nt | -12.4
O=C1CC(=C(c2ccccc2)c2ccccc2)C(=O)N1CCCCN1CCN(c2cccc(Cl)c2)CC1 | 18.4µM* | 14.6µM* | -19.0% | ? | 5.3% | ?
CC(=O)Nc1cc(-c2cccc(F)c2)cn2c(-c3ccc(S(C)(=O)=O)cc3)cnc12 | 20.6µM* | ? | 0.3% | 19.0% | nt | -52.4*
COc1ccc(C2=NS(=O)(=O)N(C)C(C(=O)Nc3ccc4c(c3)OCO4)=C2)cc1 | 8.2µM* | 16.4µM* | -29.8% | ? | nt | -17.0
Cc1ccc(NS(=O)(=O)c2cc3c4c(cccc4c2)C(=O)NC3=O)cc1C | 8.2µM* | 6.51µM* | -35.1% | ? | 11.4% | -19.5
CCC(Oc1ccc(F)cc1)C(=O)Nc1c(C(=O)c2ccc(C)cc2)oc2ccccc12 (centres undefined) | -22.8% | -9.7% | -6.1% | 2.0% | -1.1% | nt
COc1ccc(/C=C/C(=O)OCC(=O)Nc2cc3oc4ccccc4c3cc2OC)cc1 | nt | nt | nt | nt | 2.6% | nt
FC(F)(F)c1cc(NC(=S)NC23CC4CC(CC(C4)C2)C3)cc(C(F)(F)F)c1 | nt | nt | nt | nt | 1.9% | nt
Cc1cc(NC(=O)CS(=O)(=O)c2cn(Cc3cccc(F)c3)c3ccccc23)no1 | ? | ? | -0.1% | -20.3% | 3.4% | -55.0*
COc1ccc(C(=O)Oc2c(Sc3ccccc3)c(C)nn2-c2ccccc2)cc1OC | ? | ? | -92.1% | ? | 5.9% | nt
Cc1ccc2[nH]c(CSc3nnc(NC(=O)c4ccccc4C)s3)cc(=O)c2c1 | 5.8µM* | 7.31µM* | 1.4% | ? | 5.4% | nt
COc1cc(Nc2ccc(C)cc2)c([N+](=O)[O-])nc1[N+](=O)[O-] | 2.59µM* | 2.06µM* | -20.8% | -27.7% | 5.0% | 73.5
COc1ccc(NC(=O)Cc2nnc(SCC(=O)c3ccccc3)n2C)cc1 | -22.2% | 2.2% | -15.8% | -10.6% | nt | 20.8
CC1(c2ccc(OC(F)F)cc2)NC(=O)N(CC(=O)Nc2ccc(OC(F)F)cc2)C1=O (centres undefined) | ? | ? | -17.1% | ? | nt | 21.0
Cn1c(=O)[nH]c(=O)c2c1nc(Br)n2CCOc1ccccc1 | 16.4µM* | 10.3µM* | -27.8% | -10.8% | 2.4% | 25.5
O=C(O)c1ccc(NC(=S)NC(=O)c2cccnc2)cc1 | -10.5% | ? | 2.2% | 0.7% | nt | 18.2
COc1ccc(N2C(=O)/C(=C/c3ccc([N+](=O)[O-])cc3)N=C2C)c(OC)c1 | 2.06µM* | 3.66µM* | 1.9% | 2.5% | 4.8% | 7.8
SMILES | TDP1 cell noCPT | DT40 TDP1 CPT | HepG2 tox | TGFb inhibitor | TDP1 inh | IL-1B inflam inh
CN(CC(=O)Nc1ccc(Cl)cc1)C(=O)c1ccc(S(=O)(=O)Nc2ccccc2)cc1 | ? | ? | -33.8% | -37.6% | ? | ?
COC(=O)Nc1sc2c(c1C(N)=O)CCCCCC2 | 20.6µM* | 16.4µM* | -3.2% | -1.0% | 1.1% | -6.6
CCOC(=O)N1CCN(Cc2ccc3c(c2)CN(C(=O)c2ccc(C#CC(C)(C)O)o2)CCO3)CC1 | 9.2µM* | ? | nt | nt | nt | nt
O=C(C1CCCCC1)N(Cc1nc2sc3c(c2c(=O)[nH]1)CCCC3)Cc1cccs1 | 13µM* | ? | -9.5% | 5.2% | 1.9% | 13.6
CC(C)n1cc(C(=O)c2ccccc2O)cc(C#N)c1=O | 0.6% | -22.7% | -4.3% | 21.8% | 1.2% | -2.8
Fc1ccccc1C(NCCc1ccc(Cl)cc1)c1nnc(-c2ccccc2)o1 (centres undefined) | ? | 18.4µM* | -15.4% | ? | -5.0% | nt
COc1ccc(-c2csc(N(CCCN(C)C)C(=O)c3ccccc3Cl)n2)cc1 | ? | ? | -44.2% | ? | nt | -72.4*
Cc1cccc(N2C(N)=NC(N)=NC23CCCCC3)c1 | 11.6µM* | 16.4µM* | -46.1% | 8.6% | -1.0% | 14.7
CCc1nc2ccc(C(=O)Nc3cccc(OC)c3)cn2c1N(C)CCCc1ccccc1 | ? | ? | -32.8% | ? | nt | -50.8*
CSCC[C@H](NC(=O)c1cc([N+](=O)[O-])ccc1Cl)c1nc2ccccc2[nH]1 | -3.0% | -20.6% | -2.9% | -3.8% | 3.0% | -3.5
Oc1ccccc1Nc1nc(-c2ccccc2)c2cc(Cl)ccc2n1 | ? | ? | -23.7% | -1.2% | 2.1% | nt
CC1(OC(=O)CCc2ccccc2)C(=O)C=C2C=C(c3ccc(C#N)cc3)N(c3ccccc3)C=C2C1=O (centres undefined) | 13µM* | ? | -77.0% | -8.4% | -2.3%[12.3 µM] | 9.2
COc1ccc(Nc2c(-c3ccsc3)nc3nc(C)cc(C)n23)cc1 | ? | ? | -21.5% | ? | 10.0% | nt
COc1ccc(Nc2nn3c(=O)c4cc5c(cc4nc3s2)OCO5)c(OC)c1 | ? | ? | 4.8% | 0.1% | -2.9% | nt
Cc1ccc(-c2ccc(CCC(=O)O)n2-c2cccc(C)c2C)cc1 | -19.9% | -15.5% | -23.2% | ? | nt | nt
Cc1ccc(C(=O)OCC(=O)c2c[nH]c3ccccc23)cc1NC(=O)c1ccco1 | 20.6µM* | ? | -19.3% | 0.0% | 5.1% | ?
